Experimental data from PubChem BioAssay (NCI).
Where “and” joins values, the source holds several entries; their conditions need not be identical. Identical values can stand only once. About 79,000 compounds went through this panel and 15% of them were active in at least one assay; those are over-represented in the sample as a whole. A number with no mark means an inactive call. Rule as the data show it: active = growth inhibition above about 70%; inactive = the rest.

assay: NCI Yeast Anticancer Drug Screen. Data for the rad50 strain (AID 155);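 also: 0% = growth of vehicle-only cultures of the same strain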; details: S. cerevisiae rad50 strain growth inhibition; at 50.0 µM; active compounds read high
Procedure, shortened: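 Genetically altered yeast (DNA repair pathway); compound treatment; growth inhibition vs vehicle ctrl.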

Going from `CNC(=O)Oc1cc(OC)ccc1C(=O)c1ccccc1` to `Cc1cc(C)cc(C(O)(C(=O)O)c2ccccc2)c1` (stereo not given), the growth inhibition falls from 2.45% to -0.75%.

First: O=P(Oc1ccccc1)(Oc1ccccc1)C(O)C(Cl)(Cl)Cl (stereo not given)
Second: CCCNC(Cc1ccccc1)c1ccccc1 (stereo not given)
The growth inhibition of the first is higher: 7.55% for the first, -7.95% for the second.

First: Cc1cc(N(CCCl)CCCl)ccc1C=Nc1ccc(F)cc1[N+](=O)[O-]
Second: COC1=CC(=Nc2ccc(N(CCCl)CCCl)cc2)C=CC1=O
The growth inhibition of the first is lower: 4.3% for the first, 17.6% for the second.

Compared with `CSP(=S)(SC)SC`, `CCC1(CC)COP(=S)(S)OC1` is lower in growth inhibition: 24% for the first, 10.8% for the second.

Going from `O=C(Nc1ccccc1Cl)OCC(Cl)(Cl)Cl` to `ClCc1cccc2ccccc12`, the growth inhibition falls from -15.3% to -28.7%.

First: O=C(Cc1ccccc1)Oc1ccc2c(-c3ccccc3)c(C(=O)Nc3ccc(Cl)cc3)c(=O)oc2c1
Second: O=c1oc2cc(O)ccc2c(O)c1C(c1ccccn1)c1c(O)c2ccc(O)cc2oc1=O
The growth inhibition of the first is lower: 6.75% for the first, 12.6% for the second.

First: Cc1cccc(OCC2=NCCN2)c1C
Second: Cc1cccc(C)c1N
The growth inhibition of the first is lower: 2.95% for the first, 10.3% for the second.

Going from `COCC1OC(OC2C3=C(C(C)C)CCC3(C)/C=C3\C(CCC3(O)COC)C(C)C2O)C(O)C2OC3OC12OC3(C)C1CO1` (stereo not given) to `CCCCCCC(=O)O[C@H]1CC[C@H]2[C@@H]3CCC4C/C(=N/NC(=O)c5cccc6c(=O)c7ccccc7[nH]c56)C=C(C)[C@]4(C)[C@H]3CC[C@]12C` (stereo not given in full), the growth inhibition falls from 28.1% to 3.1%.

Compared with `COc1ccc2c(c1OC)CC(N)C2O` (stereo not given), `CC1COC(Nc2cccc3c2CCCC3)=N1` (stereo not given) is lower in growth inhibition: 9% for the first, -10.1% for the second.

Going from `O=C(Cl)C1CCC1` to `NC(CCl)=NC1CN2CCC1CC2` (stereo not given), the growth inhibition falls from 11% to -22.5%.

First: O=c1[nH]c(=S)[nH]c(O)c1/C=C1\C=CC=N1
Second: CCCCC[N+]1=Cc2cc(O)c(O)cc2CC1
The growth inhibition of the first is lower: -22.9% for the first, -11.1% for the second.

First: O=C([O-])CN(CCN(CC(=O)[O-])CC(=O)O)CC(=O)O.[Fe+5].[Na+]
Second: CN(CCOC(=O)c1ccc(Br)cc1)[N+](=O)[O-]
The growth inhibition of the first is lower: -12.6% for the first, 8.9% for the second.

First: Cc1cccc2c(=O)c([Se]c3coc4c(C)cccc4c3=O)coc12
Second: C[N+](C)(C)Cc1ccc2ccccc2c1Br
The growth inhibition of the first is lower: -12.4% for the first, 30.3% for the second.

Going from `CCC(C)C(CC)C(=O)NC(N)=O` (stereo not given) to `CCNC(=O)C(C)Br` (stereo not given), the growth inhibition rises from 4.4% to 19.4%.

Going from `CC(N)C(O)c1ccc(O)cc1` (stereo not given) to `CN1CCC2=C(c3ccccc3)c3ccccc3C2C1` (stereo not given), the growth inhibition rises from -14% to 10.3%.

Going from `CC(=O)N1CCCN(C)/C1=N/[N+](=O)[O-]` to `COC1OC2COC(c3ccccc3)OC2C2N=C(N)N([N+](=O)[O-])C12OS(C)(=O)=O` (stereo not given), the growth inhibition rises from -20.1% to -4.8%.

Going from `CC(C)(NC1=NCCO1)c1ccccc1` to `CCCCNCCc1cccnc1`, the growth inhibition rises from -4.95% to 33.5%.

Compared with `Oc1c(Cl)cc(Cl)cc1C1N(Cc2ccc(N(CCCl)CCCl)cc2)CCCN1Cc1ccc(N(CCCl)CCCl)cc1`, `CC(C)CC1N=C(NN=C2CCCCC2)SP1(=O)NNc1ncccn1` (stereo not given) is lower in growth inhibition: 8.75% for the first, 1.25% for the second.

Work on `O=[Te]=O` yielded a growth inhibition of 20.4%.

For `CCOP(O)(=S)OCC`, the growth inhibition was 16.8% and 9.55% and 2.25%.
For `Cc1[nH]c2cc([N+](=O)[O-])ccc2c1[N+](=O)[O-]`, the growth inhibition was 44.6% and 36.9%.
With `C/C=C(\CC)C1(CCC)C(=O)NC(=O)NC1=O` the growth inhibition was 15.1% and 5.2%.
